From PubChem BioAssay AID434959 (Broad Institute, 2010)
Out of some 30,000 compounds screened, about 110 (0.37%) were called active. The entries come from a sample that favours actives as a whole. Values without a mark were called inactive.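 Rule for the calls: active = delta delta Cp rounded down to an integer at or above 3, about 3 SD of DMSO wells; inactive = the rest.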

Assay: inhibitors of YB-1 gene expression, primary screen, cell-based, fluorescence (AID 434959);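 note: higher means less YB-1 transcript or more CDIP transcript relative to DMSO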
Details: U2OS, qRT-PCR YB-1 vs CDIP delta delta Cp, 16 h; stronger effect = higher value; zero = DMSO, each unit about twofold

Row | SMILES | delta Cp (YB-1 minus CDIP)
1 | COc1cc(CCC(=O)O)oc(=O)c1 | 0.941
2 | CC(C)NC(=O)Nc1ccc2c(c1)CC(=O)N([C@H](C)CO)C[C@@H](C)[C@H](CN(C)S(=O)(=O)c1ccccc1)O2 | 0.113
3 | O=C(NO)c1ccc(C(=O)N/N=C/c2ccc(Br)cc2)cc1 | -0.432
4 | N#C/C(=C\c1ccc(O)c(O)c1)C(N)=O | -0.313
5 | C[C@@H]1CN([C@H](C)CO)C(=O)CCCn2nncc2CO[C@@H]1CN(C)C(=O)OCc1ccccc1 | 0.0587
6 | C[C@H]1CN([C@@H](C)CO)C(=O)c2cc(NS(=O)(=O)c3cccs3)ccc2O[C@@H]1CN(C)C(=O)Nc1cccc2ccccc12 | -0.308
7 | C[C@@H]1CN([C@H](C)CO)C(=O)CCCn2cc(nn2)CO[C@H]1CN(C)S(=O)(=O)c1ccc(Oc2ccccc2)nc1 | -0.176
8 | Cc1noc(C)c1NC(=O)N(C)C[C@@H]1Oc2ccc(NC(=O)Nc3ccc4c(c3)OCO4)cc2C(=O)N([C@H](C)CO)C[C@H]1C | -0.0859
9 | CC(C)(C)c1ccc(-c2[nH]nc(NC(=O)c3ccccc3Cl)c2Br)cc1 | 0.0133
10 | C[C@H](CO)N1C[C@H](C)[C@@H](CN(C)S(=O)(=O)c2ccccc2)Oc2c(NS(=O)(=O)c3cn(C)cn3)cccc2C1=O | 0.133
11 | Cc1ccc(S(=O)(=O)Nc2cccc3c2O[C@@H](CN(C)S(=O)(=O)c2c(C)noc2C)[C@@H](C)CN([C@H](C)CO)C3=O)cc1 | -0.382
12 | C[C@@H]1CN([C@@H](C)CO)C(=O)CCCn2cc(nn2)CO[C@H]1CN(C)Cc1ccc(C(=O)O)cc1 | 0.212
13 | Cc1noc(C)c1NC(=O)Nc1ccc2c(c1)CC(=O)N([C@@H](C)CO)C[C@@H](C)[C@@H](CN(C)C(=O)NC(C)C)O2 | 0.0713
14 | COCCOC(=O)N1C(=O)[C@@]2(c3cc(C#CCC(C(=O)OC)C(=O)OC)ccc31)[C@H](c1ccc(OCCO)cc1)N1[C@H](c3ccccc3)[C@H](c3ccccc3)OC(=O)[C@H]1[C@@H]2C(N)=O | -0.585
15 | C[C@H]1CN([C@@H](C)CO)C(=O)c2cc(NC(=O)Cc3cn(C)c4ccccc34)ccc2O[C@H]1CN(C)CC1CCCCC1 | -0.873
16 | COc1cc([C@H](Cc2ccccc2)NC(C)=O)oc(=O)c1 | 7.24 (active)

Row | SMILES | delta Cp (YB-1 minus CDIP)
17 | C[C@@H]1CN([C@H](C)CO)C(=O)Cc2cc(N(C)C)ccc2O[C@H]1CN(C)C(=O)NC1CCCCC1 | -0.109
18 | C[C@@H]1CN([C@H](C)CO)C(=O)c2cccc(NC(=O)c3ccncc3)c2O[C@@H]1CN(C)C | -0.219
19 | C[C@H]1CN([C@@H](C)CO)C(=O)Cc2cc(NS(=O)(=O)c3cccs3)ccc2O[C@H]1CN(C)Cc1ccncc1 | 0.635
20 | COc1ccc(NC(=O)O[C@H](c2ccc(OCCO)cc2)[C@@H](CCO)OC)cc1 | -1.3
21 | C=C(CC/C=C(\C)C(=O)O)C1(O)CC=C(C)CC1 (configuration not stated) | -0.182
22 | C[C@@H]1CN([C@H](C)CO)C(=O)Cc2cc(NS(=O)(=O)c3cccs3)ccc2O[C@H]1CN(C)C(=O)Nc1ccc2c(c1)OCO2 | 0.417
23 | C[C@H]1CN([C@@H](C)CO)C(=O)Cc2cc(N(C)C)ccc2O[C@@H]1CN(C)Cc1ccc(-c2ccccc2)cc1 | 0.0659
24 | C[C@@H]1CCCCO[C@H](CN(C)C(=O)c2ccccc2)[C@@H](C)CN([C@H](C)CO)C(=O)c2cc(NC(=O)Nc3cccc4ccccc34)ccc2O1 | -0.0616
25 | COc1ccc(NC(=O)Nc2ccc3c(c2)CC(=O)N([C@@H](C)CO)C[C@@H](C)[C@@H](CN(C)Cc2ccc(Cl)c(Cl)c2)O3)cc1 | 0.191
26 | C[C@H]1CN([C@@H](C)CO)C(=O)CCCn2cc(nn2)CO[C@H]1CN(C)S(=O)(=O)c1ccc2ccccc2c1 | 0.00166
27 | O=C(CCCCCCC(=O)Nc1ccccc1O)N/N=C/c1ccc(C(F)(F)F)cc1 | -0.34
28 | COc1ccc(C#Cc2ccc3c(c2)[C@]2(C(=O)N3)[C@H](c3ccccc3OCCO)N3[C@H](c4ccccc4)[C@H](c4ccccc4)OC(=O)[C@H]3[C@@H]2C(=O)N2CCCCCCC2)cc1 | 0.00142
29 | Cc1noc(C)c1NC(=O)Nc1ccc2c(c1)C(=O)N([C@H](C)CO)C[C@H](C)[C@H](CN(C)Cc1ccc(-c3ccccc3)cc1)O2 | 0.364
30 | Cc1ccc(-c2cn3c4c(sc3n2)CCCC4)cc1 | 0.773
31 | [N-]=[N+]=Nc1ccccc1C[C@@]1(C(=O)NCc2ccccc2)N=C(c2ccc(OCCCO)cc2)O[C@@H]1c1ccccc1 | -0.629
32 | C[C@@H]1CN([C@H](C)CO)C(=O)c2cccc(NS(=O)(=O)c3ccc(F)cc3)c2O[C@@H]1CN(C)C(=O)Nc1ccc(C(F)(F)F)cc1 | -0.00681
